In paper PMC7862700, “An all-to-all approach to the identification of sequence-specific readers for epigenetic DNA modifications on cytosine”:

Tests used:
Test in all cases: DAPPL (digital affinity profiling via proximity ligation, sequencing); 10 mM Tris-HCl pH 7.5, 50 mM NaCl, 1 mM DTT, 4% glycerol, room temperature, 30 min; GST-TFs on glutathione beads, 16-mer random dsDNA library, 0.1% formaldehyde crosslink after washing; high values mean tight binding
Conditions in all cases: protein: recombinant; tags: N-terminal GST; dsDNA, one strand shown
[1] = biological target: T1, ERF (Homo sapiens, UniProt P50548 1-548)
T1 sequence: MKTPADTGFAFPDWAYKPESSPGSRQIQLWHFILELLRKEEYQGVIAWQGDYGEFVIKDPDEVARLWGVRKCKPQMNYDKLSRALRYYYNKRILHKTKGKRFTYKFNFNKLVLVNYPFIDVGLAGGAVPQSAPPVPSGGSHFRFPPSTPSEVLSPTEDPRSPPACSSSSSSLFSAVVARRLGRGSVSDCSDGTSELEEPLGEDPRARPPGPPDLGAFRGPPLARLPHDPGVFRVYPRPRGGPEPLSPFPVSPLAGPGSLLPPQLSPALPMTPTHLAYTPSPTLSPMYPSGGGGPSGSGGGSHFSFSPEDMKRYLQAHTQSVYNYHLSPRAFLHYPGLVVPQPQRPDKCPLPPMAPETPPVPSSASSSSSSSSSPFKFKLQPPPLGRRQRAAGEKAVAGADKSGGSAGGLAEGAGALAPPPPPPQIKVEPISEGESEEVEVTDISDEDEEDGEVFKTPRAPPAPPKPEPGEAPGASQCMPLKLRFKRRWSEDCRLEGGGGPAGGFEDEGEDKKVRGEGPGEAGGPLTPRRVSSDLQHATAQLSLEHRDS
Outline: (§1)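 Pools were built from human transcription factors expressed in yeast as GST fusions, captured on glutathione beads and DNA-barcoded, along with a tag-only sample. Incubation with 200 nmole of a 16-mer random double-stranded DNA library lasted 30 min at room temperature in Tris/NaCl/DTT/glycerol buffer, and was followed by washing, 0.1% formaldehyde crosslinking, proximity ligation, PCR amplification and Illumina NextSeq500 sequencing. Binding signal is the quotient of each hexamer's read frequency for a factor and its frequency for the tag-only sample.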

[2] = biological target: T2, ETV3L (Homo sapiens, UniProt Q6ZN32 1-361)
T2 sequence: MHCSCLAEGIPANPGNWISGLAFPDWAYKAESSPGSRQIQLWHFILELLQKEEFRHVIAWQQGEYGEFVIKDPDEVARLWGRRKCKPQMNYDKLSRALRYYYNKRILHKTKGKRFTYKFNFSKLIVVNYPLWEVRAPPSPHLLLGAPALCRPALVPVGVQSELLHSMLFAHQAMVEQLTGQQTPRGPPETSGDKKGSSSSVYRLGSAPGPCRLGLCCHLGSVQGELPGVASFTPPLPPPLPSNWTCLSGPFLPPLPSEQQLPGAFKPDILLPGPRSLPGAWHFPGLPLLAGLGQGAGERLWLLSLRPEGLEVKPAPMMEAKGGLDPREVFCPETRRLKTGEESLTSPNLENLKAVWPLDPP
Outline: as §1

[3] = biological target: T3, ETS2 (Homo sapiens, UniProt P15036 1-469)
T3 sequence: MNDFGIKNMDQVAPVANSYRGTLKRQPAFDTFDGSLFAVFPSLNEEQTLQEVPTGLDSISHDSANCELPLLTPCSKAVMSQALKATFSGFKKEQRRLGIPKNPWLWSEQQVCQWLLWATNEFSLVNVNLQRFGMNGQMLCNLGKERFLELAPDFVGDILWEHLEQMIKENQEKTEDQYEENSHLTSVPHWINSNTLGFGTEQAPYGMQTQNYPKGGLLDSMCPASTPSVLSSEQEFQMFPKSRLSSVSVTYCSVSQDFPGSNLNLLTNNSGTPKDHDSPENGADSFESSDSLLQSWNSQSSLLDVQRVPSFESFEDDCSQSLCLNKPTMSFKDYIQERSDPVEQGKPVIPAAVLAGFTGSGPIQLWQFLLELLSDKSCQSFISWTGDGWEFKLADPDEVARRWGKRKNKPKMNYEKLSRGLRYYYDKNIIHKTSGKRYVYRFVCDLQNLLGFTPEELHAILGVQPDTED
Outline: as §1

[4] = biological target: T4, SPDEF (Homo sapiens, UniProt O95238 1-335)
T4 sequence: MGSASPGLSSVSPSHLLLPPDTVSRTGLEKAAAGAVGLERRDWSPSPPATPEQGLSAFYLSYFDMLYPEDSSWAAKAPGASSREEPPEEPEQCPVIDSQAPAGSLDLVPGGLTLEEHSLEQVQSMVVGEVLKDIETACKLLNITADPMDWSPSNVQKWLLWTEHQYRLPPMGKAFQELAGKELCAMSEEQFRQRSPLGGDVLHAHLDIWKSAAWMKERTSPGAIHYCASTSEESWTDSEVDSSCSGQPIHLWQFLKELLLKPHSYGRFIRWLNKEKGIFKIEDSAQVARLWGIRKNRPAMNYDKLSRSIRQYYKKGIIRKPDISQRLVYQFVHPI
Outline: as §1

[5] = biological target: T5, ETV7 (Homo sapiens, UniProt Q9Y603 1-341)
T5 sequence: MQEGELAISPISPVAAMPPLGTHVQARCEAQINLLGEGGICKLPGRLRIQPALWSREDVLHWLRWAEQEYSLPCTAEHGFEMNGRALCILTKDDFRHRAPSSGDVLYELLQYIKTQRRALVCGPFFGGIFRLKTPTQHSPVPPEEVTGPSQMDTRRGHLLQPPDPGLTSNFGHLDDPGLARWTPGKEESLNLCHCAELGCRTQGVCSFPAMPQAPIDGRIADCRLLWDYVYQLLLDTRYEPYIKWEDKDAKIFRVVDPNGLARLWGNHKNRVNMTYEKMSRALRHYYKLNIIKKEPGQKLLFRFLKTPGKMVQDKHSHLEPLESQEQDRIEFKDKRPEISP
Outline: as §1

[6] = biological target: T6, ELF5 (Homo sapiens, UniProt Q9UKW6-2 1-255)
T6 sequence: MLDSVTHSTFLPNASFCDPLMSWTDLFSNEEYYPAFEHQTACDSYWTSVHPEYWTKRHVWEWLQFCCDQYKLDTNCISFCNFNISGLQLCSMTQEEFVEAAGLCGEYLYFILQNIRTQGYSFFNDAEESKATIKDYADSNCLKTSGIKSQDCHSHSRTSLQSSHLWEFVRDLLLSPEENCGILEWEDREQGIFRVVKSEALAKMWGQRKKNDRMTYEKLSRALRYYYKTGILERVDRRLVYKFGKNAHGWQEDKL
Outline: as §1

[7] = biological target: T7, ETV3 (Homo sapiens, UniProt P41162-2 1-143)
T7 sequence: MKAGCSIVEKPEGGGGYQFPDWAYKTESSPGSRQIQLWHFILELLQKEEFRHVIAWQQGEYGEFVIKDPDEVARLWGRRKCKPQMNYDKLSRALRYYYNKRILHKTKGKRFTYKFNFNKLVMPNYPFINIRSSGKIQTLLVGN
Outline: as §1

[8] = biological target: ETV6 (Homo sapiens, UniProt P41212 1-452)
Outline: as §1

Sequence of ETV6 (P41212 whole entry): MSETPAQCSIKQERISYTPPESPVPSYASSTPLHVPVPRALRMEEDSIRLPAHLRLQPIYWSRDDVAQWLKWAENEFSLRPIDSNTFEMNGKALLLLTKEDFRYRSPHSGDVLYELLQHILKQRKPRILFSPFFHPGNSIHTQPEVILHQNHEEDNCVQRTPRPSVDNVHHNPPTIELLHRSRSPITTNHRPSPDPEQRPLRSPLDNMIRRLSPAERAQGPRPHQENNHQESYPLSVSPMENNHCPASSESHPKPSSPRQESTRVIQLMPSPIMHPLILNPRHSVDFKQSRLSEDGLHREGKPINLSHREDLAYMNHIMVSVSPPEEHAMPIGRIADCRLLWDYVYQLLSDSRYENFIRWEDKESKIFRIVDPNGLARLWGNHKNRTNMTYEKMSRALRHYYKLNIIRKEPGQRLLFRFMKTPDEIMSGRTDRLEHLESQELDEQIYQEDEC

With GCCTCT the binding signal [1] was 1.25 fold enrichment (6-mer frequency, TF over GST control), the binding signal [2] was 1.32 fold enrichment (6-mer frequency, TF over GST control) and the binding signal [3] was 1.25 fold enrichment (6-mer frequency, TF over GST control). The binding signal [4] was 1.3 fold enrichment (6-mer frequency, TF over GST control), the binding signal [5] was 1.35 fold enrichment (6-mer frequency, TF over GST control) and the binding signal [6] was 1.27 fold enrichment (6-mer frequency, TF over GST control). For the same sequence, the binding signal [7] was 1.34 fold enrichment (6-mer frequency, TF over GST control) and the binding signal [8] was 1.35 fold enrichment (6-mer frequency, TF over GST control).
For GCTTAC, the binding signal [1] was 1.13 fold enrichment (6-mer frequency, TF over GST control), the binding signal [2] was 1.09 fold enrichment (6-mer frequency, TF over GST control) and the binding signal [3] was 1.09 fold enrichment (6-mer frequency, TF over GST control). For the same sequence, the binding signal [4] was 1.23 fold enrichment (6-mer frequency, TF over GST control), the binding signal [5] was 1.03 fold enrichment (6-mer frequency, TF over GST control) and the binding signal [6] was 1.14 fold enrichment (6-mer frequency, TF over GST control). The binding signal [7] was 1.23 fold enrichment (6-mer frequency, TF over GST control) and the binding signal [8] was 1.03 fold enrichment (6-mer frequency, TF over GST control).
AAACCT was tested, and the binding signal [1] was 1.18 fold enrichment (6-mer frequency, TF over GST control), the binding signal [2] was 1.07 fold enrichment (6-mer frequency, TF over GST control) and the binding signal [3] was 1.13 fold enrichment (6-mer frequency, TF over GST control). For the same sequence, the binding signal [4] was 1.05 fold enrichment (6-mer frequency, TF over GST control), the binding signal [5] was 1.16 fold enrichment (6-mer frequency, TF over GST control) and the binding signal [6] was 1.13 fold enrichment (6-mer frequency, TF over GST control). For the same sequence, the binding signal [7] was 1.1 fold enrichment (6-mer frequency, TF over GST control) and the binding signal [8] was 1.16 fold enrichment (6-mer frequency, TF over GST control).
In the case of TCCGTA, the binding signal [1] is reported as 1.43 fold enrichment (6-mer frequency, TF over GST control), the binding signal [2] is reported as 1.53 fold enrichment (6-mer frequency, TF over GST control) and the binding signal [3] is reported as 1.57 fold enrichment (6-mer frequency, TF over GST control). The binding signal [4] was 1.79 fold enrichment (6-mer frequency, TF over GST control), the binding signal [5] was 1.37 fold enrichment (6-mer frequency, TF over GST control) and the binding signal [6] was 2.03 fold enrichment (6-mer frequency, TF over GST control). The binding signal [7] was 1.71 fold enrichment (6-mer frequency, TF over GST control) and the binding signal [8] was 1.54 fold enrichment (6-mer frequency, TF over GST control).
TCCGCC was tested, and the binding signal [1] was 1.48 fold enrichment (6-mer frequency, TF over GST control), the binding signal [2] was 1.59 fold enrichment (6-mer frequency, TF over GST control) and the binding signal [3] was 1.54 fold enrichment (6-mer frequency, TF over GST control). The binding signal [4] was 1.83 fold enrichment (6-mer frequency, TF over GST control), the binding signal [5] was 1.49 fold enrichment (6-mer frequency, TF over GST control) and the binding signal [6] was 2.2 fold enrichment (6-mer frequency, TF over GST control). For the same sequence, the binding signal [7] was 1.75 fold enrichment (6-mer frequency, TF over GST control) and the binding signal [8] was 1.63 fold enrichment (6-mer frequency, TF over GST control).
In the case of GCTCCG, the binding signal [1] is reported as 1.26 fold enrichment (6-mer frequency, TF over GST control), the binding signal [2] is reported as 1.33 fold enrichment (6-mer frequency, TF over GST control) and the binding signal [3] is reported as 1.33 fold enrichment (6-mer frequency, TF over GST control). For the same sequence, the binding signal [4] was 1.34 fold enrichment (6-mer frequency, TF over GST control), the binding signal [5] was 1.27 fold enrichment (6-mer frequency, TF over GST control) and the binding signal [6] was 1.25 fold enrichment (6-mer frequency, TF over GST control). The binding signal [7] was 1.2 fold enrichment (6-mer frequency, TF over GST control) and the binding signal [8] was 1.19 fold enrichment (6-mer frequency, TF over GST control).
With CTAACT the binding signal [1] was 1.32 fold enrichment (6-mer frequency, TF over GST control), the binding signal [2] was 1.19 fold enrichment (6-mer frequency, TF over GST control) and the binding signal [3] was 1.35 fold enrichment (6-mer frequency, TF over GST control). The binding signal [4] was 1.24 fold enrichment (6-mer frequency, TF over GST control), the binding signal [5] was 1.29 fold enrichment (6-mer frequency, TF over GST control) and the binding signal [6] was 1.21 fold enrichment (6-mer frequency, TF over GST control). For the same sequence, the binding signal [7] was 1.24 fold enrichment (6-mer frequency, TF over GST control) and the binding signal [8] was 1.29 fold enrichment (6-mer frequency, TF over GST control).
In the case of ACAGCT, the binding signal [1] is reported as 1.24 fold enrichment (6-mer frequency, TF over GST control), the binding signal [2] is reported as 1.19 fold enrichment (6-mer frequency, TF over GST control) and the binding signal [3] is reported as 1.12 fold enrichment (6-mer frequency, TF over GST control). The binding signal [4] was 1.02 fold enrichment (6-mer frequency, TF over GST control), the binding signal [5] was 1.21 fold enrichment (6-mer frequency, TF over GST control) and the binding signal [6] was 1.12 fold enrichment (6-mer frequency, TF over GST control). For the same sequence, the binding signal [7] was 1.14 fold enrichment (6-mer frequency, TF over GST control) and the binding signal [8] was 1.08 fold enrichment (6-mer frequency, TF over GST control).
